Measured values from PubChem BioAssay AID2284124 (EPA ToxCast).
The source made the active and inactive calls. Rule for the calls: active = hit-call score of the fitted dose curve at least 0.9, where 1 is the maximum; inactive = score below 0.9.

Each compound was assayed on guinea pig Atrial Natriuretic Factor (ANF, Non-Selective), gene 100135578 (assay: ERF_TW_GPCR_gANPA: Eurofins (ERF) Binding Assay for guinea pig Atrial Natriuretic Factor (ANF, Non-Selective)).
Protocol: ERF_TW_GPCR_gANPA is a biochemical, single-readout assay that uses extracted gene-proteins in a cell-free assay. Measurements were taken 1 hour after chemical dosing in a 96-well plate. See Atrial Natriuretic Factor (ANF, Non-Selective) Guinea Pig Binding Assay, Panlabs.ERF_TW_GPCR_gANPA is an assay component calculated from the ERF_TW_GPCR_gANPA assay. It is designed to measure radioligand binding using a type of binding reporter as detected by scintillation counting with radiometry technology.Data from the assay component ERF_TW_GPCR_gANPA was analyzed at the assay endpoint, ERF_TW_GPCR_gANPA, in the positive analysis fitting direction relative to DMSO as the negative control and baseline of activity. Using a type of binding reporter, loss-of-signal activity can be used to understand changes in binding as they relate to gene ANPA. To generalize the intended target to other relatable targets, this assay endpoint is annotated to the gpcr intended target family, where the subfamily is guanylyl cyclase.
This assay measures binding of Atrial Natriuretic Peptide to sites associated with the ANF. Guinea pig striatal membranes are prepared in Tris-HCl buffer pH 7.4. A 24 ug aliquot of membrane is incubated with 16 pM Atrial Natriuretic Peptide for 60 minutes at 4C. Non-specific binding is estimated in the presence of 0.1 uM ANF.
In the case of O=C(/C=C/c1ccc(O)cc1)CC(=O)/C=C/c1ccc(O)cc1, the outcome is reported as “inactive”.
